Experimental data from PubChem BioAssay AID2315 (National Center for Advancing Translational Sciences (NCATS), 2010).
The whole screen tested about 290,000 compounds, of which about 27,000 (9.3%) were called active. Cut-off read from the data, not from the text of the source: active = inhibition mostly above about 28% (no sharp cut-off); inactive = mostly below about 43%. The full list was thinned out, with actives kept by preference.

test: A qHTS for Small Molecule Inhibitors of Shiga Toxin; settings: Vero cells, Shiga toxin protein synthesis inhibition reporter; at 38.7 µM, hits give high values; note: 0% is about no effect

| Compound | inhibition |
| --- | --- |
| COc1ccc(N2CCN(C(=O)c3cccs3)CC2)cc1 | 41.6% (inactive) |
| Cc1ccc(-c2ccc(=O)n(Cc3ccc(F)cc3Cl)n2)cc1 | -3.36% (inactive) |
| CC(Sc1nnnn1C1CCCCC1)C(=O)O (configuration not stated) | 3.3% (inactive) |
| CCOC(=O)C1CCN(Cc2nnc(-c3cccc(Br)c3)o2)CC1 | -4.47% (inactive) |
| Nc1ncc(-c2cc3ccccc3oc2=O)s1 | 85% (active) |
| Cc1ccc(CNC(=O)c2ccc(CS(=O)Cc3cccc(Cl)c3)o2)cc1 (configuration not stated) | -5.59% (inactive) |
| Cc1ccc(F)cc1NC(=O)c1cccc(N(C)C)c1 | 116% (active) |
| O=C(c1ccc(Cl)cc1)c1cnc(Nc2ccccc2)s1 | 25.6% (inactive) |
| Cc1oc2c(F)c(F)c(F)c(F)c2c1S(=O)(=O)Nc1cccc(C(F)(F)F)c1 | -4.67% (inactive) |
| COc1ccc(C)cc1Nc1n[n+](-c2ccccc2)c(-c2cccc(Cl)c2Cl)s1 | -3.92% (inactive) |
| COc1ccccc1C(=O)N/C(=C/c1ccco1)C(=O)Nc1ccc(C(=O)O)cc1 | -2.72% (inactive) |
| Cc1cccc(N=C2NN=C(c3c[nH]c4ccccc34)CS2)c1 | 42.1% (active) |
| COc1ccccc1N1CCN(S(=O)(=O)c2ccc(Cl)cc2)CC1 | -2.2% (inactive) |
| O=C(CNC(=O)C(c1ccccc1)c1ccccc1)N/N=C\c1ccc2c(c1)OCO2 | 66.2% (active) |
| Cc1cccc(N(C(=O)Cn2nnc(-c3ccc(C)o3)n2)C(C(=O)NC2CCCC2)c2ccncc2)c1 (configuration not stated) | -3.72% (inactive) |
| Cc1ccn2c(c1)nc(=O)c1cc(S(=O)(=O)N3CCC(C)CC3)ccc12 | 14.3% (inactive) |
| Cc1cc(C)cc(NS(=O)(=O)c2ccc(F)cc2)c1 | 8.8% (inactive) |
| C=CCNc1nc(Nc2ccc(Cl)cc2)nc(OC)n1 | 71.3% (active) |
| O=C(Nc1ccc2c(c1)OCCO2)C(c1ccc(F)cc1)N1CCCCC1 (configuration not stated) | 5.25% (inactive) |
| Nc1nc(-c2sc3nc4c(cc3c2N)CCCC4)nc(N2CCOCC2)n1 | 58.2% (active) |
| CC(=O)CCC(=O)c1ccc2ccccc2c1 | 52.7% (active) |
| O=C(Nc1cccc([N+](=O)[O-])c1)Nc1ccc(Cl)cn1 | 0.898% (inactive) |
| Cc1cccc(OC(C)C(=O)N2CCc3ccccc3C2)c1 (configuration not stated) | -13.5% (inactive) |

| Compound | inhibition |
| --- | --- |
| O=C(O)Cc1ccc(NC(=O)Nc2cccc3ccccc23)cc1 | -1.4% (inactive) |
| CCOc1ccc(CN2CCN(Cc3c[nH]c4ccccc34)CC2)cc1 | -7.52% (inactive) |
| COc1ccc2nc(NC(=O)[C@@H]3CCCN3C(=O)c3cccs3)sc2c1 | 60.1% (inactive) |
| NS(=O)(=O)c1ccccc1NC(=O)c1c(O)c2ccccc2[nH]c1=O | 86% (active) |
| COc1ccc2c(C)c(CCC(=O)NC3CC3)c(=O)oc2c1C | 12.7% (inactive) |
| CCOc1ccccc1Nc1ccc2nonc2c1[N+](=O)[O-] | -7.22% (inactive) |
| CC(=O)NC(=S)Nc1ccc(NC(=O)c2cccnc2)cc1 | 24.9% (inactive) |
| Cc1ccccc1OCC(=O)NNC(=O)c1cc(S(=O)(=O)N(C)C)ccc1N1CCCC1 | -3.25% (inactive) |
| COc1ccc(C(C(=O)NC2CCCC2)N(CCCO)C(=O)Cn2nnc(-c3ccc(C)o3)n2)cc1 (configuration not stated) | -6.08% (inactive) |
| COC(=O)c1nc(NC(=O)c2ccc(F)cc2)n[nH]1 | 0.673% (inactive) |
| COc1ccc(C(=O)Nc2ccc(NC(=O)C(C)C)nc2)cc1 | 22.3% (inactive) |
| COc1ccc(C2=NS(=O)(=O)N(C)C(C(=O)N(C)Cc3ccccc3)=C2)cc1 | 0.266% (inactive) |
| COC(=O)c1c(NC(=O)CCCC(=O)O)sc2c1CCCCC2 | -0.986% (inactive) |
| COc1ccc(S(=O)(=O)N2CCC(C(=O)NCc3ccco3)CC2)cc1C | -3.78% (inactive) |
| CCOC(=O)c1nc(-c2ccc3c(c2)OCO3)[nH]c1C | 41% (active) |
| O=C(Cc1ccccc1)Nc1ccc(NC(=O)c2cccnc2)cc1 | -11.9% (inactive) |
| COc1ccc(-c2nnc(SCC(=O)c3cccs3)o2)c(OC)c1 | 150% (active) |
| C/C(=N\OCC(=O)Nc1ccc(Br)cc1)c1cccs1 | 40.3% (inactive) |
| COc1ccc(-c2noc(-c3cccc(OC)c3OC)n2)cc1OC | 64.7% (active) |
| N#Cc1ccc(C(=O)Nc2cccc3cccnc23)c(F)c1 | -0.419% (inactive) |
| COc1ccc(OC)c(NC(=O)c2ccc3c(c2)C(=O)N(c2ccc(OC(C)=O)cc2)C3=O)c1 | -4.38% (inactive) |
| O=C(/C=C/c1cnc2ccccc2n1)NC1CCCCCC1 | 112% (active) |
| Cc1ccc(SCC(CC(C)C)N2CCN(CCc3ccccc3)CCC2=O)cc1 (configuration not stated) | 64.5% (active) |

| Compound | inhibition |
| --- | --- |
| CC1CN(C(=O)CCC(=O)NC2CCN(Cc3ccccc3)CC2)c2ccccc2O1 (configuration not stated) | 10.3% (inactive) |
| O=C(Nc1cccnc1Cl)c1cc(-c2cccc(Cl)c2)on1 | -1.68% (inactive) |
| Cc1cc(NC(=O)CSc2nc(=O)cc(N)n2-c2ccc(F)cc2)no1 | 9.91% (inactive) |
| CN(c1ccccc1)S(=O)(=O)c1cccc(NC(=O)Cc2c(F)cccc2Cl)c1 | -0.293% (inactive) |
| CC(=O)NCCC(=O)Nc1nc(-c2ccc3c(c2)OCCO3)cs1 | 50% (active) |
| O=C(Cc1coc2ccc3ccccc3c12)NCc1cccs1 | 1.44% (inactive) |
| COc1ccc(/C(C)=N\NC(=O)c2ccc(-c3ccccc3)cc2)c(F)c1 | 2.19% (inactive) |
| CCCCNC(=O)CN1C(=O)NC(Cc2ccccc2)(Cc2ccccc2)C1=O | 2.69% (inactive) |
| COc1cccc(N(CC(=O)NC2CCCC2)C(=O)CCCC(=O)Nc2ccccn2)c1 | -5.09% (inactive) |
| CC(C)c1ccc(NC(=O)Cn2ncc3ccccc32)cc1 | 74.2% (active) |
| Cc1c(OC(C)C(=O)NCC2CCC(C(=O)O)CC2)ccc2c1oc(=O)c1ccccc12 (configuration not stated) | -3.63% (inactive) |
| CC1C(=O)C(C)C(c2ccc(O)cc2)NC1c1ccc(O)cc1 (configuration not stated) | -9.62% (inactive) |
| CC(=O)OCC(NC(=O)C(Cc1ccccc1)NC(=O)OC(C)(C)C)C1OC(n2ccc(=O)[nH]c2=O)C(OC(C)=O)C1OC(C)=O (configuration not stated) | 7.84% (inactive) |
| O=C(CNC(=O)c1ccccc1F)c1ccc(Br)cc1 | 79.7% (active) |
| O=C(CS(=O)(=O)Cc1ccccc1)NCC1CCCO1 (configuration not stated) | -4.38% (inactive) |
| O=C(NNS(=O)(=O)c1ccc(F)cc1)C1CCCCC1 | -10.2% (inactive) |
| CCNC(=O)c1sccc1-n1cccc1 | -7.99% (inactive) |
| Cc1ccc(SCC(=O)c2sc(-c3ccccc3)nc2C)cc1 | -2.76% (inactive) |
| COc1ccc(NC(=O)CCC(=O)Nc2cc(OC)c(NC(=O)c3ccco3)cc2OC)c(OC)c1 | 2.68% (inactive) |
| CCN(CC)C(=O)C(=O)Nc1cccc(Br)c1 | 106% (active) |
| COc1ccc2[nH]c(C(=O)N3CCN(C)CC3)c(C)c2c1 | -9.68% (inactive) |
| COC(=O)C1CCCCN1C(=O)c1ccc(OC2CCN(C(C)=O)CC2)c(OC)c1 (configuration not stated) | 20.4% (inactive) |
| Cc1cccc(C)c1Nc1nnc(SCC(=O)Nc2sccc2C#N)s1 | -3.87% (inactive) |

| Compound | inhibition |
| --- | --- |
| COc1cc(OC)cc(-c2nnc(N(C)C(=O)c3ccncc3)s2)c1 | -6.02% (inactive) |
| CCc1cccc(C)c1NS(=O)(=O)c1c(C)nc2sccn2c1=O | -3.6% (inactive) |
| CSc1nnc(CNC(=O)c2ccccc2)n1-c1ccc(F)cc1 | -6.7% (inactive) |
| Cc1ccc(S(=O)(=O)N(C)CC(=O)OCC(=O)Nc2ccccc2)cc1 | 10.4% (inactive) |
| O=C(O)CCCN1C(=O)c2ccccc2Sc2ncccc21 | -5.85% (inactive) |
| COc1ccccc1OCC(=O)Nc1c2c(nn1-c1ccc(F)cc1)CS(=O)(=O)C2 | -5.46% (inactive) |
| N/C(=N\OC(=O)COc1ccc([N+](=O)[O-])cc1)c1ccc(Br)cc1 | 2.73% (inactive) |
| CCOC(=O)c1[nH]c2ccc(OC)cc2c1NC(=O)CCN1CCN(Cc2ccccc2)CC1 | -3.91% (inactive) |
| Cc1cc(NC(=O)CSCc2ccccc2C)no1 | 48.6% (inactive) |
| Cc1ccccc1CSCCNC(=O)c1ccc(N(C)S(=O)(=O)c2ccccc2)cc1 | -13.5% (inactive) |
| O=C(Nc1ccc(F)cc1)C1CCCN(S(=O)(=O)c2ccc(-n3cnnn3)cc2)C1 (configuration not stated) | -10.1% (inactive) |
| CC1CN(CC(=O)NC(C)c2ccccc2)CC(C)O1 (configuration not stated) | -5.21% (inactive) |
| O=C(COc1ccc(-c2ccccc2)cc1)NN=C1CCCC1 | -0.705% (inactive) |
| CCOC(=O)COn1c(=O)c(-c2ccc(OCC)cc2)[n+]([O-])c2ccccc21 | 44.1% (inactive) |
| CCN(CC(=O)N1CCCC1)S(=O)(=O)c1ccc(F)cc1 | -4.28% (inactive) |
| COc1ccccc1NC(=O)c1ccc(N2CC3CC(C2)c2cccc(=O)n2C3)c(NC(=O)c2cccnc2)c1 (configuration not stated) | 7.14% (inactive) |
| COCc1ccc(CN2CCC(Oc3ccc(C(=O)NCc4ccccn4)cc3)CC2)o1 | -9.34% (inactive) |
| COc1ccc(C)cc1-n1nnnc1SCC(=O)c1cc(C)n(Cc2ccco2)c1C | -3.11% (inactive) |
| NC(=O)C1CCN(C(=O)COc2cccc3cccnc23)CC1 | 33.9% (inactive) |
| Cc1ccc2nc(-c3ccc(SCC(=O)Nc4cc(C)on4)nc3)[nH]c2c1 | 71.3% (active) |
| Cc1ccc(OCC(=O)Nc2ccc(-c3nnc(-c4ccco4)o3)cc2)cc1 | 22.1% (active) |
| Cc1ccc(CNS(=O)(=O)c2ccc3c(c2)N(C)CCO3)cc1 | -2.13% (inactive) |
| COc1ccc(Cl)cc1NS(=O)(=O)c1cccc(C(=O)NCC2CCCO2)c1 (configuration not stated) | -3.5% (inactive) |
